Experimental data taken from PubChem BioAssay (EPA / NIEHS).
Activity calls are given as the source filed them. The calls were made as follows: active = hit-call score of the fitted dose curve at least 0.9, where 1 is the maximum; inactive = score below 0.9.

What was measured:
Details in all cases: mRNA level, 48 h; actives raise or lower the signal
CYP4A11 (gene 1579) = assay: LTEA_HepaRG_CYP4A11: Life Technologies and Expression Analysis (LTEA) Assay for CYP4A11 using HepaRG (AID 2283486)
Summary of the method: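 Differentiated HepaRG cells, 48 h after plating, exposed in duplicate for 48 h to 8 half-log concentrations up to 100 uM in 0.5% DMSO in serum-free induction medium. CYP4A11 mRNA measured by TaqMan qRT-PCR, normalized to ACTB, GAPDH and POLR2A.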

[1] = read-out: Cytochrome P450 3A4 (Homo sapiens) (UniProt P08684); assay: LTEA_HepaRG_CYP3A4: Life Technologies and Expression Analysis (LTEA) Assay for CYP3A4 using HepaRG (AID 2283487)
Summary of the method: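 HepaRG, 48 h exposure, 8-pt CRC from 100 uM (half-log), 0.5% DMSO, duplicates; serum-free induction medium. Readout: CYP3A4 mRNA, qRT-PCR, ACTB/GAPDH/POLR2A normalization. Bidirectional fit vs DMSO.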

[2] = read-out: DNA damage-inducible transcript 3 (DDIT3), DDIT3 (gene 1649); assay: LTEA_HepaRG_DDIT3: Life Technologies and Expression Analysis (LTEA) Assay for DNA damage-inducible transcript 3 (DDIT3) using HepaRG (AID 2283488)
Summary of the method: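 Cells are human HepaRG liver cells treated for 48 h with eight half-log concentrations up to 100 uM in 0.5% DMSO. Transcript levels come from qRT-PCR normalized to three housekeeping genes, with activity fitted in both directions relative to vehicle.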

[3] = read-out: Early growth response protein 1 (EGR1) transcription factor, EGR1 (gene 1958); assay: LTEA_HepaRG_EGR1: Life Technologies and Expression Analysis (LTEA) Assay for Early growth response protein 1 (EGR1) transcription factor using HepaRG (AID 2283490)
Summary of the method: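 EGR1 transcript levels quantified by qRT-PCR (Fluidigm arrays) against three housekeeping genes after 48 h chemical exposure of HepaRG cells. Eight-point half-log series topping at 100 uM, 0.5% DMSO vehicle, analyzed for gain or loss.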

[4] = read-out: Ezrin (EZR), EZR (gene 7430); assay: LTEA_HepaRG_EZR: Life Technologies and Expression Analysis (LTEA) Assay for Ezrin (EZR) using HepaRG (AID 2283491)
Summary of the method: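 Read-out is EZR transcript level by qRT-PCR, normalized to three housekeeping genes and fitted bidirectionally against the DMSO control. Human HepaRG cells received test chemicals for 48 h at eight half-log concentrations up to 100 uM in 0.5% DMSO.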

[5] = read-out: Cytochrome P450 3A7 (Homo sapiens) (UniProt P24462); assay: LTEA_HepaRG_CYP3A7: Life Technologies and Expression Analysis (LTEA) Assay for CYP3A7 using HepaRG (AID 2283492)
Summary of the method: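 Differentiated HepaRG cells in serum-free induction medium exposed 48 h in duplicate to 8-point half-log series from 100 uM top in 0.5% DMSO. CYP3A7 mRNA by qRT-PCR, normalized to ACTB/GAPDH/POLR2A, bidirectional fit versus DMSO.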

CYP3A5 (gene 1577) = assay: LTEA_HepaRG_CYP3A5: Life Technologies and Expression Analysis (LTEA) Assay for CYP3A5 using HepaRG (AID 2283493)
Summary of the method: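 Human HepaRG hepatic cells receive 48 h chemical treatment at eight concentrations (half-log steps from 100 uM) in 0.5% DMSO. Expression of CYP3A5 is quantified by Fluidigm qRT-PCR and normalized to three reference genes.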

[6] = read-out: Fatty Acid-Binding Protein 1 (FABP1), FABP1 (gene 2168); assay: LTEA_HepaRG_FABP1: Life Technologies and Expression Analysis (LTEA) Assay for Fatty Acid-Binding Protein 1 (FABP1) using HepaRG (AID 2283494)
Summary of the method: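 FABP1 expression by TaqMan qRT-PCR, normalised to three housekeeping genes, in HepaRG cells after 48 h chemical treatment. Eight-point half-log series topping at 100 uM in 0.5% DMSO, duplicates; gain or loss fitted relative to vehicle.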

[7] = read-out: Cytochrome P450 4A22 (Homo sapiens) (UniProt Q5TCH4); assay: LTEA_HepaRG_CYP4A22: Life Technologies and Expression Analysis (LTEA) Assay for Cytochrome P450 4A22 (CYP4A22) using HepaRG (AID 2283495)
Summary of the method: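 Differentiated HepaRG cells in serum-free induction medium exposed 48 h in duplicate to eight half-log concentrations up to 100 uM in 0.5% DMSO. CYP4A22 mRNA quantified by TaqMan qRT-PCR, normalized to ACTB, GAPDH and POLR2A; bidirectional fit versus DMSO.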

[8] = read-out: Cytochrome P450 7A1 (Homo sapiens) (UniProt P22680); assay: LTEA_HepaRG_CYP7A1: Life Technologies and Expression Analysis (LTEA) Assay for Cytochrome P450 7A1 (CYP7A1) using HepaRG (AID 2283496)
Summary of the method: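 HepaRG, 48 h exposure, 8-pt half-log series from 100 uM, 0.5% DMSO vehicle, duplicates. Readout: TaqMan qRT-PCR mRNA vs three housekeeping genes; bidirectional curve fit against DMSO baseline.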

[9] = read-out: Glutathione S-Transferase (GSTA2), GSTA2 (gene 2939); assay: LTEA_HepaRG_GSTA2: Life Technologies and Expression Analysis (LTEA) Assay for Glutathione S-Transferase (GSTA2) using HepaRG (AID 2283497)
Summary of the method: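 GSTA2 transcript levels came from Fluidigm TaqMan qRT-PCR normalized to three housekeeping genes, fitted in both directions against DMSO. HepaRG cultures received chemicals for 48 h in serum-free induction medium (0.5% DMSO), 8 half-log concentrations up to 100 uM, duplicate.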

[10] = read-out: Glutamate-cysteine ligase catalytic (GCLC), GCLC (gene 2729); assay: LTEA_HepaRG_GCLC: Life Technologies and Expression Analysis (LTEA) Assay for Glutamate-cysteine ligase catalytic (GCLC) using HepaRG (AID 2283498)
Summary of the method: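 Expression by TaqMan qRT-PCR, normalized to three housekeeping genes (ACTB, GAPDH, POLR2A), with up- or down-regulation fitted against DMSO. HepaRG cells dosed in duplicate for 48 h with 8 half-log concentrations up to 100 uM, vehicle 0.5% DMSO.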

[11] = read-out: growth arrest and DNA damage 45 (GADD45G), GADD45G (gene 10912); assay: LTEA_HepaRG_GADD45G: Life Technologies and Expression Analysis (LTEA) Assay for growth arrest and DNA damage 45 (GADD45G) using HepaRG (AID 2283499)
Summary of the method: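 Differentiated human HepaRG cells, 48 h post-plating, exposed 48 h in serum-free induction medium to 8 half-log concentrations (top 100 uM, 0.5% DMSO) in duplicate. GADD45G mRNA measured by Fluidigm TaqMan qRT-PCR, normalized to ACTB, GAPDH, POLR2A; bidirectional fit versus DMSO.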

[12] = read-out: Glutamate-cysteine ligase regulatory (GCLM), GCLM (gene 2730); assay: LTEA_HepaRG_GCLM: Life Technologies and Expression Analysis (LTEA) Assay for Glutamate-cysteine ligase regulatory (GCLM) using HepaRG (AID 2283500)
Summary of the method: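 Endpoint is GCLM transcript level by qRT-PCR, normalized to three housekeeping genes, after 48 h chemical exposure of human HepaRG cells (0.5% DMSO vehicle, top 100 uM, half-log dilutions). Fitting was bidirectional relative to DMSO.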

[13] = read-out: Glutathione S-transferase M3 (GSTM3), GSTM3 (gene 2947); assay: LTEA_HepaRG_GSTM3: Life Technologies and Expression Analysis (LTEA) Assay for Glutathione S-transferase M3 (GSTM3) using HepaRG (AID 2283501)
Summary of the method: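 Differentiated human HepaRG cells were exposed in duplicate for 48 h in serum-free induction medium, 8 points from 100 uM top in half-log steps, 0.5% DMSO. GSTM3 mRNA was measured by TaqMan qRT-PCR, normalized to ACTB, GAPDH and POLR2A; bidirectional fit versus DMSO.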

[14] = read-out: Heat shock 70 kDa protein 1 (HSPA1A), gene 3303; assay: LTEA_HepaRG_HSPA1A: Life Technologies and Expression Analysis (LTEA) Assay for Heat shock 70 kDa protein 1 (HSPA1A) using HepaRG (AID 2283502)
Summary of the method: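 Cells were plated and cultured for 48 h, then switched to serum-free induction medium. Chemicals were added at eight half-log concentrations up to 100 uM for 48 h. RNA was then isolated and HSPA1A measured by qRT-PCR with bidirectional curve fitting against DMSO.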

[15] = read-out: Hypoxia-inducible factor 1-alpha (Homo sapiens) (UniProt Q16665); assay: LTEA_HepaRG_HIF1A: Life Technologies and Expression Analysis (LTEA) Assay for Hypoxia-inducible factor 1 (HIF1A) Trancription factor using HepaRG (AID 2283503)
Summary of the method: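 HIF1A transcript level read by qRT-PCR (ACTB, GAPDH, POLR2A normalization) after 48 h chemical exposure of HepaRG cultures. Eight half-log concentrations, top 100 uM, 0.5% DMSO vehicle, duplicates; bidirectional curve fit against DMSO baseline.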

[16] = read-out: 3-Hydroxy-3-Methylglutaryl-CoA Synthase 2 (HMGCS2), HMGCS2 (gene 3158); assay: LTEA_HepaRG_HMGCS2: Life Technologies and Expression Analysis (LTEA) Assay for 3-Hydroxy-3-Methylglutaryl-CoA Synthase 2 (HMGCS2) using HepaRG (AID 2283504)
Summary of the method: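 Human HepaRG cells in serum-free induction medium were exposed in duplicate for 48 h to 8-point half-log series from 100 uM top in 0.5% DMSO. HMGCS2 mRNA measured by TaqMan qRT-PCR, normalised to ACTB, GAPDH, POLR2A; bidirectional fit versus DMSO.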

HGF (gene 3082) = assay: LTEA_HepaRG_HGF: Life Technologies and Expression Analysis (LTEA) Assay for Hepatocyte Growth Facto (HGF) using HepaRG (AID 2283505)
Summary of the method: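 Differentiated HepaRG cells in serum-free induction medium exposed 48 h in duplicate, 8 half-log concentrations from 100 uM in 0.5% DMSO. HGF mRNA by qRT-PCR, normalised to ACTB, GAPDH, POLR2A; bidirectional fitting.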

[17] = read-out: Pro-epidermal growth factor (Homo sapiens) (UniProt P01133); assay: LTEA_HepaRG_EGF: Life Technologies and Expression Analysis (LTEA) Assay for Epidermal growth factor (EGF) using HepaRG (AID 2283489)
Summary of the method: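 HepaRG cells (~100,000/well, 48 h pre-culture) exposed in duplicate for 48 h in serum-free induction medium to 8 half-log concentrations up to 100 uM in 0.5% DMSO. EGF mRNA by qRT-PCR, normalized to ACTB/GAPDH/POLR2A; bidirectional fit versus DMSO.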

Measured: AC50

Sequence of Cytochrome P450 3A7 (Homo sapiens) (P24462 whole entry, looked up): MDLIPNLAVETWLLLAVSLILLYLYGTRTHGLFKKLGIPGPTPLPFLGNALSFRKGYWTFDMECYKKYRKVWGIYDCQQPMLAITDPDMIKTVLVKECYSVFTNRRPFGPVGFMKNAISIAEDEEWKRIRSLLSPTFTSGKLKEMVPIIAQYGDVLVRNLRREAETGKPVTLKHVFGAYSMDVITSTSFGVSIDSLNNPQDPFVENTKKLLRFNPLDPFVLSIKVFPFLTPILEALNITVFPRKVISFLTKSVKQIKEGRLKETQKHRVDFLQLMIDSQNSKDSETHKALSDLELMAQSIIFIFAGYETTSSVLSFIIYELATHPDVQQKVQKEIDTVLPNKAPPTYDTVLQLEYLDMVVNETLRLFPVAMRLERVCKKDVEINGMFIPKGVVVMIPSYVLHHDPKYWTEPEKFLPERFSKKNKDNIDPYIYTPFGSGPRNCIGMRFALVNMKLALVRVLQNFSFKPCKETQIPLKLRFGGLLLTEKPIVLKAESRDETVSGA
Sequence of Hypoxia-inducible factor 1-alpha (Homo sapiens) (Q16665 whole entry, looked up): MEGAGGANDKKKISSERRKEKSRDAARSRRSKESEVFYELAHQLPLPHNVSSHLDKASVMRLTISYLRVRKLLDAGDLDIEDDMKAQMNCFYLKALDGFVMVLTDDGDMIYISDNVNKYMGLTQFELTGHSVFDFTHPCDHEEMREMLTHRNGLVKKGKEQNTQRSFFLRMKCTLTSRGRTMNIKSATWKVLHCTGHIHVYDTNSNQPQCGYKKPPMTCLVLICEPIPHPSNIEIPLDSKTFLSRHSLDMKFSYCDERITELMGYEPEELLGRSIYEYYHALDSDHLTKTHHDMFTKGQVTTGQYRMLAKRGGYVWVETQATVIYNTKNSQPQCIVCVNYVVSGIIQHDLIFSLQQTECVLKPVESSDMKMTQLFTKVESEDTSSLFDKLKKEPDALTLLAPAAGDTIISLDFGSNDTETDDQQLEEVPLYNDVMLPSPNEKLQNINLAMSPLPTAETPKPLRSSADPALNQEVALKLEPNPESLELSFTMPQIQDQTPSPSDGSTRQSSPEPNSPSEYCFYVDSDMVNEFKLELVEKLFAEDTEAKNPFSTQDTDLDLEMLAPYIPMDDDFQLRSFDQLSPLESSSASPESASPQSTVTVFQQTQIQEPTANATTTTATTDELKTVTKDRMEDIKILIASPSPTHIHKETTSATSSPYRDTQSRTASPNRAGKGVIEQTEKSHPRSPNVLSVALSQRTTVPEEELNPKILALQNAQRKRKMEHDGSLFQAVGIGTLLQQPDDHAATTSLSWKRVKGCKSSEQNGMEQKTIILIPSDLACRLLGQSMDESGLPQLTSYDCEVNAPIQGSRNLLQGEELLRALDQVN
Sequence of Cytochrome P450 3A4 (Homo sapiens) (P08684 whole entry, looked up): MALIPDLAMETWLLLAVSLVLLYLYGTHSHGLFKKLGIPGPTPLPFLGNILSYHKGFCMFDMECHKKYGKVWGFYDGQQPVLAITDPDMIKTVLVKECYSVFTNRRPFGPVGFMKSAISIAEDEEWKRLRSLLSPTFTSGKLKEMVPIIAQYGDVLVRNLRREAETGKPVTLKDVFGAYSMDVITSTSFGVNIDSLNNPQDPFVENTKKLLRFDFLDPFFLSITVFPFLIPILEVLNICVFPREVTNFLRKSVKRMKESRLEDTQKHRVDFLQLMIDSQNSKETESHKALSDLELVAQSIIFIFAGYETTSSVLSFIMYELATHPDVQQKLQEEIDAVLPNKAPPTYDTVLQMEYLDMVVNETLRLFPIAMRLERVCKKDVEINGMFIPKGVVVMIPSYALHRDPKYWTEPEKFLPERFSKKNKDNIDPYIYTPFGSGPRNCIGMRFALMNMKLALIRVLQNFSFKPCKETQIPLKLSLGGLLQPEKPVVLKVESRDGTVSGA

CC(C)N(Cc1ccccc1)C(=O)C(C)(C)C
active: [1] 3.44 µM | [5] 11.5 µM | [6] 8.19 µM
not listed: [17]
inactive: all other assays above

CCC[CH2][Sn]([Cl])([CH2]CCC)[CH2]CCC
active: [1] 2.27 µM | [2] 2.28 µM | [3] 50 µM | [5] 0.377 µM | CYP3A5 (gene 1577) 82.8 µM | [6] 2.31 µM | [9] 1.67 µM | [10] 50 µM | [11] 5.56 µM | [14] 2.27 µM | [15] 2.07 µM | [16] 1.24 µM | HGF (gene 3082) 50 µM
inactive: CYP4A11 (gene 1579) | [4] | [12] | [13]

CC(C)(C)C(O)(CCc1ccc(Cl)cc1)Cn1cncn1 (stereo unspecified)
active: CYP4A11 (gene 1579) 55.2 µM | [1] 2.86 µM | [3] 90.1 µM | [5] 2.43 µM | [6] 11.5 µM | [7] 57 µM | [8] 50 µM | [9] 76.4 µM | [11] 50 µM | [12] 50 µM | [16] 72.3 µM | HGF (gene 3082) 79.1 µM
inactive: [17] | [4] | CYP3A5 (gene 1577) | [10] | [13] | [14] | [15]

Nc1ccc(Cl)cc1N
active: CYP4A11 (gene 1579) 23.2 µM | [1] 19.7 µM | [2] 50 µM | [3] 12.9 µM | CYP3A5 (gene 1577) 17.3 µM | [6] 28.2 µM | [7] 29.7 µM | [8] 23.1 µM | [9] 27.9 µM | [10] 32.6 µM | [11] 38.8 µM | [14] 20.6 µM | [15] 19.7 µM | [16] 34.1 µM | HGF (gene 3082) 33.6 µM
inactive: [17] | [4] | [12] | [13]

CCNS(=O)(=O)C(F)(F)C(F)(F)C(F)(F)C(F)(F)C(F)(F)C(F)(F)C(F)(F)C(F)(F)F
active: CYP4A11 (gene 1579) 12 µM | [3] 35.6 µM | [6] 59.3 µM | [8] 48.2 µM | [9] 48.2 µM | [11] 36.6 µM
not listed: [7] | [14]
inactive: all other assays above

Nc1cc(Cl)cc(C(=O)O)c1Cl
active: CYP4A11 (gene 1579) 50 µM
inactive: all other assays above

C[C@]12C=CC3=C4CCC(=O)C=C4CC[C@H]3[C@@H]1CC[C@@H]2O
active: [1] 0.458 µM | [6] 47.7 µM | [11] 60.9 µM | [12] 79 µM
not listed: CYP4A11 (gene 1579) | [3] | [5] | CYP3A5 (gene 1577) | [7] | [8]
inactive: all other assays above

CNC(=O)Oc1cccc2c1OC(C)(C)C2
active: [1] 6.81 µM | [5] 7.32 µM | [6] 3.45 µM | [8] 9.92 µM | [16] 38.8 µM
inactive: all other assays above
